# Results from PubChem BioAssay (NCI).
# Values joined by “and” are separate entries in the source; they are usually repeats but may differ in a detail not shown here. Identical values can stand only once. Compounds without any hit were thinned out: in the full panel of roughly 83,000, 20% have a hit.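 The endpoint reported here, percent growth, reads 100 for growth as untreated, 0 for no net growth and -100 for all cells dead.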 Active and inactive are the calls of the source. Rule for the calls: active = growth percent below 10; inactive = the rest.
# How the values were obtained:
# Test in all cases: NCI-60 one-dose screen, 48 h (100 = growth as untreated, 0 = no growth, -100 = all killed)
# HCT-15 colon = test system: HCT-15 colon
# HT29 colon = test system: HT29 colon
# SNB-75 CNS = test system: SNB-75 CNS
# SNB-19 CNS = test system: SNB-19 CNS
# U251 CNS = settings: 10 µM unless noted
# PC-3 prostate = test system: PC-3 prostate
# SK-MEL-5 melanoma = test system: SK-MEL-5 melanoma
# UACC-62 melanoma = settings: 10 µM unless noted
# LOX IMVI melanoma = settings: 10 µM unless noted
# SK-MEL-28 melanoma = settings: 10 µM unless noted
# SK-MEL-2 melanoma = test system: SK-MEL-2 melanoma
# EKVX NSCLC = test system: EKVX NSCLC
# SN12C renal = test system: SN12C renal
# UO-31 renal = test system: UO-31 renal
# TK-10 renal = test system: TK-10 renal
# ACHN renal = test system: ACHN renal
# CAKI-1 renal = test system: CAKI-1 renal
# CCRF-CEM leukemia = test system: CCRF-CEM leukemia
# MOLT-4 leukemia = test system: MOLT-4 leukemia
# A498 renal = settings: 10 µM unless noted
structure (smiles),measurement,setting,value
CC(C)(C)c1ccc(O)c(C2CCCCC2)c1,growth,HCT-15 colon; 10 µM unless noted,102% (inactive)
same,growth,HT29 colon; 10 µM unless noted,87% (inactive)
same,growth,SNB-75 CNS; 10 µM unless noted,100% (inactive)
same,growth,SNB-19 CNS; 10 µM unless noted,122% (inactive)
same,growth,U251 CNS,101% (inactive)
same,growth,PC-3 prostate; 10 µM unless noted,95% (inactive)
same,growth,SK-MEL-5 melanoma; 10 µM unless noted,96.3% (inactive)
same,growth,UACC-62 melanoma,96.7% (inactive)
same,growth,LOX IMVI melanoma,104% (inactive)
same,growth,SK-MEL-28 melanoma,110% (inactive)
same,growth,SK-MEL-2 melanoma; 10 µM unless noted,89% (inactive)
same,growth,EKVX NSCLC; 10 µM unless noted,115% (inactive)
same,growth,SN12C renal; 10 µM unless noted,97.5% (inactive)
same,growth,UO-31 renal; 10 µM unless noted,104% (inactive)
same,growth,TK-10 renal; 10 µM unless noted,92.2% (inactive)
same,growth,ACHN renal; 10 µM unless noted,103% (inactive)
same,growth,CAKI-1 renal; 10 µM unless noted,116% (inactive)
same,growth,CCRF-CEM leukemia; 10 µM unless noted,47.9% (inactive)
same,growth,MOLT-4 leukemia; 10 µM unless noted,-31.9% (active)
COC(=O)Nc1nc2ccc(C(=O)c3ccccc3)cc2[nH]1,growth,HCT-15 colon; 10 µM unless noted,30.2% (inactive) and 14.1% (inactive) and 15.8% (inactive)
same,growth,HT29 colon; 10 µM unless noted,4% (active) and 5.13% (active) and 2.8% (active)
same,growth,SNB-75 CNS; 10 µM unless noted,8.68% (active) and 89.4% (inactive) and 23.9% (inactive)
same,growth,SNB-19 CNS; 10 µM unless noted,33.6% (inactive) and 14.3% (inactive) and 33.1% (inactive)
same,growth,U251 CNS,23.7% (inactive) and 19.9% (inactive) and 16.9% (inactive)
same,growth,PC-3 prostate; 10 µM unless noted,30.5% (inactive) and 18.6% (inactive) and 16.7% (inactive)
same,growth,SK-MEL-5 melanoma; 10 µM unless noted,8.39% (active) and 4.91% (active) and -9.41% (active)
same,growth,UACC-62 melanoma,47.8% (inactive) and 31.1% (inactive) and 37.4% (inactive)
same,growth,LOX IMVI melanoma,37.6% (inactive) and 31.3% (inactive) and 31.1% (inactive)
same,growth,SK-MEL-28 melanoma,48.9% (inactive) and 61.5% (inactive) and 55.6% (inactive)
same,growth,SK-MEL-2 melanoma; 10 µM unless noted,44.1% (inactive) and 45.4% (inactive) and -21.7% (active)
same,growth,EKVX NSCLC; 10 µM unless noted,60.4% (inactive) and 39% (inactive) and 21.6% (inactive)
same,growth,SN12C renal; 10 µM unless noted,54.9% (inactive) and 28.7% (inactive) and 58.1% (inactive)
same,growth,UO-31 renal; 10 µM unless noted,48% (inactive) and 38.3% (inactive) and 25.3% (inactive)
same,growth,TK-10 renal; 10 µM unless noted,65% (inactive) and 75.9% (inactive) and 44.6% (inactive)
same,growth,ACHN renal; 10 µM unless noted,48.3% (inactive) and 54.2% (inactive)
same,growth,CAKI-1 renal; 10 µM unless noted,48.8% (inactive) and 27.1% (inactive) and 15% (inactive)
same,growth,A498 renal,13.9% (inactive) and 14.6% (inactive) and -12.2% (active)
same,growth,CCRF-CEM leukemia; 10 µM unless noted,15.7% (inactive) and -14.1% (active) and 1.15% (active)
same,growth,MOLT-4 leukemia; 10 µM unless noted,19.3% (inactive) and 7.52% (active) and 7.55% (active)
O=C1OCc2cccc3cccc1c23,growth,HCT-15 colon; 10 µM unless noted,94.6% (inactive)
same,growth,HT29 colon; 10 µM unless noted,105% (inactive)
same,growth,SNB-75 CNS; 10 µM unless noted,85.2% (inactive)
same,growth,SNB-19 CNS; 10 µM unless noted,104% (inactive)
same,growth,U251 CNS,106% (inactive)
same,growth,PC-3 prostate; 10 µM unless noted,89.5% (inactive)
same,growth,SK-MEL-5 melanoma; 10 µM unless noted,101% (inactive)
same,growth,UACC-62 melanoma,95.5% (inactive)
same,growth,LOX IMVI melanoma,103% (inactive)
same,growth,SK-MEL-28 melanoma,107% (inactive)
same,growth,SK-MEL-2 melanoma; 10 µM unless noted,123% (inactive)
same,growth,EKVX NSCLC; 10 µM unless noted,88.2% (inactive)
same,growth,SN12C renal; 10 µM unless noted,101% (inactive)
same,growth,UO-31 renal; 10 µM unless noted,77% (inactive)
same,growth,TK-10 renal; 10 µM unless noted,101% (inactive)
same,growth,ACHN renal; 10 µM unless noted,95.7% (inactive)
same,growth,CAKI-1 renal; 10 µM unless noted,102% (inactive)
same,growth,A498 renal,83.5% (inactive)
same,growth,CCRF-CEM leukemia; 10 µM unless noted,94.5% (inactive)
same,growth,MOLT-4 leukemia; 10 µM unless noted,92.6% (inactive)
O=C(O)c1c(Cl)c(Cl)c(Cl)c(Cl)c1-c1c2cc(I)c(=O)c(I)c-2oc2c(I)c(O)c(I)cc12,growth,HCT-15 colon; 10 µM,101% (inactive) and 107% (inactive) and 90.1% (inactive)
same,growth,HCT-15 colon; 100 µM,22.9% (inactive)
same,growth,HT29 colon; 10 µM,105% (inactive) and 104% (inactive) and 95.2% (inactive)
same,growth,HT29 colon; 100 µM,39.2% (inactive)
same,growth,SNB-75 CNS; 10 µM,108% (inactive) and 91.1% (inactive) and 49.5% (inactive)
same,growth,SNB-75 CNS; 100 µM,26% (inactive)
same,growth,SNB-19 CNS; 10 µM,100% (inactive) and 98.4% (inactive) and 97.9% (inactive)
same,growth,SNB-19 CNS; 100 µM,-47.9% (active)
same,growth,U251 CNS,98.5% (inactive) and 95.3% (inactive) and 97.7% (inactive)
same,growth,PC-3 prostate; 10 µM,116% (inactive) and 82.8% (inactive) and 34% (inactive)
same,growth,PC-3 prostate; 100 µM,-7.17% (active)
same,growth,SK-MEL-5 melanoma; 10 µM,107% (inactive) and 110% (inactive) and 96.1% (inactive)
same,growth,SK-MEL-5 melanoma; 100 µM,22.1% (inactive)
same,growth,SK-MEL-2 melanoma; 10 µM,110% (inactive) and 108% (inactive) and 73.8% (inactive)
same,growth,SK-MEL-2 melanoma; 100 µM,-40.2% (active)
same,growth,EKVX NSCLC; 10 µM,98.6% (inactive) and 98.8% (inactive) and 91.3% (inactive)
same,growth,EKVX NSCLC; 100 µM,-19.9% (active)
same,growth,SN12C renal; 10 µM,99.1% (inactive) and 95.2% (inactive) and 98.3% (inactive)
same,growth,SN12C renal; 100 µM,2.38% (active)
same,growth,UO-31 renal; 10 µM,102% (inactive) and 72.9% (inactive) and 84% (inactive)
same,growth,UO-31 renal; 100 µM,49.8% (inactive)
same,growth,TK-10 renal; 10 µM,108% (inactive) and 116% (inactive) and 84.5% (inactive)
same,growth,TK-10 renal; 100 µM,36.6% (inactive)
same,growth,ACHN renal; 10 µM,100% (inactive) and 98.7% (inactive) and 89.6% (inactive)
same,growth,ACHN renal; 100 µM,-80.7% (active)
same,growth,CAKI-1 renal; 10 µM,107% (inactive) and 102% (inactive) and 90% (inactive)
same,growth,CAKI-1 renal; 100 µM,42.9% (inactive)
same,growth,CCRF-CEM leukemia; 10 µM,104% (inactive) and 101% (inactive) and 51.4% (inactive)
same,growth,CCRF-CEM leukemia; 100 µM,-30.2% (active)
same,growth,MOLT-4 leukemia; 10 µM,110% (inactive) and 106% (inactive) and 91.4% (inactive)
same,growth,MOLT-4 leukemia; 100 µM,-50.2% (active)
CC(C)(C)CC(C)(C)c1ccc(OCCSC(=N)N)cc1,growth,HCT-15 colon; 10 µM unless noted,1.48% (active)
same,growth,HT29 colon; 10 µM unless noted,2.71% (active)
same,growth,SNB-75 CNS; 10 µM unless noted,77.7% (inactive)
same,growth,SNB-19 CNS; 10 µM unless noted,87% (inactive)
same,growth,U251 CNS,12.3% (inactive)
same,growth,PC-3 prostate; 10 µM unless noted,72.2% (inactive)
same,growth,SK-MEL-5 melanoma; 10 µM unless noted,27.9% (inactive)
same,growth,UACC-62 melanoma,66.5% (inactive)
same,growth,LOX IMVI melanoma,8.68% (active)
same,growth,SK-MEL-28 melanoma,-72.7% (active)
same,growth,SK-MEL-2 melanoma; 10 µM unless noted,96.4% (inactive)
same,growth,EKVX NSCLC; 10 µM unless noted,51.8% (inactive)
same,growth,SN12C renal; 10 µM unless noted,53.7% (inactive)
same,growth,UO-31 renal; 10 µM unless noted,37.2% (inactive)
same,growth,TK-10 renal; 10 µM unless noted,72.3% (inactive)
same,growth,ACHN renal; 10 µM unless noted,69.1% (inactive)
same,growth,CAKI-1 renal; 10 µM unless noted,71.3% (inactive)
same,growth,MOLT-4 leukemia; 10 µM unless noted,9.3% (active)
